# High-throughput results (PubChem BioAssay)
# FGF22 binding = binders of human FGF22 protein, primary screen, FGF22 synaptogenesis inhibitor project, biophysical, thermal shift, single point; Fibroblast growth factor 22 (Homo sapiens), Q9HCT0; recombinant FGF22 thermal shift, SYPRO orange fluorescence; percent of sucrose octasulfate shift, DMSO zero; activity (Tm shift, normalised), % at 9.99 µM; 1.5% of 340,000 active; AID 651658, 2012;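 active = mean Tm shift, scaled 0 neutral to 100 positive control, at about 1.3% or above, every replicate too, limit read from the data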
# Target sequence (Q9HCT0 whole entry, looked up): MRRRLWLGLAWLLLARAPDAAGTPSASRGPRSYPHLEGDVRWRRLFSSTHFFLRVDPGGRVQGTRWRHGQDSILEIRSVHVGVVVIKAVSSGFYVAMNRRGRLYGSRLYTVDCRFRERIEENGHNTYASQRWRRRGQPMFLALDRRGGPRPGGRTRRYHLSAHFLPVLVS
# CFTR F508del cor = F508del CFTR correction, initial screen, CFBE line, single point; AID 720511, 2013; CFBE cells, YFP halide quenching; stimulated with forskolin plus potentiator P3; % fluorescence drop versus neutral controls; 0.36% of 350,000 active; activity (quench increase), % at 7.58 µM;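 active = mean added fluorescence quench of at least 8% versus neutral control, with both replicates also reaching 8%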;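 note: cells transiently co-express mutant CFTR-F508del with the halide-sensitive YFP; corrector assay measuring rescue of mutant channel to the surface after 24 h compound exposure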
# Vif imaging = HIV Vif self-association inhibitors, primary screen, imaging, HEK293T, single point; HEK293T cells, Vif self-association by quenched fluorescence, 24 h; inhibition, % at 7.49 µM; 0.35% of 340,000 active; AID 602346, 2012; in the data active = inhibition above about 50%, passing the limit was not always enough
# Numbers without * were called inactive; i = inactive; . = no result given. Rows were chosen to be rich in hits. Some 1.7% of all compounds tested hit in one or more screens of this group.
SMILES,FGF22 binding,CFTR F508del cor,Vif imaging
COc1c(Br)cc(Br)cc1/C=C1/C(=O)N=C(N)N1C,0,5,96*
CCCC(=O)Nc1ccc2c(c1)C(=O)N(C)[C@H]1CC[C@@H](CC(=O)NCCN3CCCCC3)O[C@H]1CO2,0,2,.
COc1ccc(NC(=O)N2CCN(C(=O)C3CCCO3)CC2)cc1 (configuration not stated),0,1,0
O=C(CCCN1CCC(O)(c2cccc(C(F)(F)F)c2)CC1)c1ccc(F)cc1,0,8.3*,-2
COc1ccc(CNCC(=O)Nc2ccccc2-n2cccc2)cc1,1,10*,0
CO[C@H]1CN(C)C(=O)c2ccc(NC(=O)Nc3ccc(Cl)cc3)cc2OC[C@@H](C)N(C(=O)Nc2c(C)noc2C)C[C@@H]1C,0,2,.
Cc1cccc(CN2CCc3c([nH]c4ccccc34)C2CC(C)C)n1 (configuration not stated),0,1,-10
C[C@@H]1CCCCO[C@H](CN(C)Cc2ccc(C(=O)O)cc2)[C@H](C)CN([C@H](C)CO)C(=O)c2cc(NS(=O)(=O)c3ccc(F)cc3)ccc2O1,0,-1,.
CCN1CCCC1CNS(=O)(=O)c1ccc(F)c(Cl)c1 (configuration not stated),0,1,51*
O=C(C1CC1)N1C[C@@H]2N[C@H](C1)C2c1ccc(-c2ccccc2F)cc1 (some centres not stated),.,-1,.
N#C/C(=C\c1ccc(F)cc1)c1nc(-c2ccco2)cs1,0,.,59*
Cc1cc(=O)[nH]c(/N=C(\N)Nc2ccc3c(c2)OCCO3)n1,44*,-1,11
C[C@H](CO)N1C[C@H](C)[C@@H](CN(C)C(=O)CN2CCOCC2)Oc2ncc(C3=CCCC3)cc2C1=O,0,0,.
O=C(Cc1ccccn1)N1CC(=O)N2[C@H](CO)[C@H](c3ccc(-c4ccccc4)cc3)[C@@H]2C1,.,-1,.
CCOC(=O)C1(CC2CC2)CCN(Cc2cn[nH]c2-c2ccccc2)CC1,43,-2,-5
CCCC/C(O)=C1\C(=O)CC(C)(C)CC1=Nc1ccc(N)cc1,43*,-1,0
C[C@H](CO)N1C[C@H](C)[C@H](CN(C)C(=O)Cc2cccnc2)Oc2cc(C#Cc3ccccc3F)ccc2S1(=O)=O,-1,0,.
C[C@@H]1CCCCO[C@H](CN(C)C(=O)CCCN(C)C)[C@@H](C)CN([C@@H](C)CO)C(=O)c2cc(NC(=O)Nc3ccc(F)cc3)ccc2O1,-1,0,.
CCCNC(=O)N1[C@@H](C#N)[C@@H](c2ccc(C#Cc3cccc(F)c3)cc2)[C@@H]1CO,0,4,.
Cc1ccc2sc(NC(=O)CN3C(=O)CCC3=O)nc2c1C,0,3,1
COc1ccc2c(COC(=O)CC3Sc4ccccc4NC3=O)cc(=O)oc2c1 (configuration not stated),44*,-2,-25
CCOC(=O)N1CCN(C(=O)C2CCC(=O)N(CCCN3CCCC3=O)C2)CC1 (configuration not stated),0,8.5*,14
N#CC1=C(N)Oc2c(ccc3cccnc23)C1c1ccccc1 (configuration not stated),0,17*,18
N#Cc1ccc(NC(=O)Nc2ccc(Oc3ccc(NC(=O)Nc4ccc(C#N)cc4)cc3)cc2)cc1,0,-4,-9
CS(=O)(=O)N1CC(=O)N2[C@@H](CO)[C@H](c3ccc(C#CCc4ccccc4)cc3)[C@@H]2C1,1,3,.
SMILES,FGF22 binding,CFTR F508del cor,Vif imaging
Oc1ccc(CN2CCN(Cc3ccccc3)CC2)c2cccnc12,.,.,9
CCOC(=O)C1=C(O)/C(=C/c2cn(CC(=O)NCC3CCCO3)c3ccccc23)SC1=Nc1ccc(C)cc1 (configuration not stated),.,.,94*
Cc1[nH][nH]c(=O)c1C=NCc1cccc(C(F)(F)F)c1,0,3,-18
C=CCn1c(SCC(=O)c2ccc(O)c(O)c2)nnc1-c1ccccc1OC,0,-2,54*
COc1cc(C(=O)Nc2ccc(S(=O)(=O)N3CCc4ccccc43)cc2)cc(OC)c1OC,.,.,0
CCOC(=O)C1(Cc2cccc(F)c2)CCN(C(=O)C2CCCO2)CC1 (configuration not stated),.,3,51*
CC1CCCC(C)N1/N=C/c1ccc(Cl)cc1 (configuration not stated),.,.,-2
COCCNC(=O)C[C@H]1CC[C@H]2[C@@H](COC[C@H](O)CN2S(=O)(=O)c2ccccc2C)O1,0,2,.
O=C(Nc1scc(-c2ccccc2)c1C(=O)O)c1ccccc1Cl,37*,0,-9
C[C@@H]1CN([C@@H](C)CO)S(=O)(=O)c2ccc(-c3ccccc3)cc2O[C@@H]1CN(C)C(=O)C1CCC1,.,-2,.
CCS(=O)(=O)N1CC(=O)N2[C@@H](CO)[C@H](c3ccc(-c4cccc(F)c4)cc3)[C@@H]2C1,0,4,.
Cc1ccccc1-c1ccc2c(c1)O[C@@H](CN(C)C(=O)c1ccccn1)[C@@H](C)CN([C@@H](C)CO)S2(=O)=O,0,1,.
Cn1c(N)c(C(=O)COC(=O)c2ccc(Cl)nc2)c(=O)n(C)c1=O,43*,-2,-4
CCCCc1cc(=O)oc2cc(OC(C)C(=O)NCc3ccccn3)c(Cl)cc12 (configuration not stated),0,3,-8
CCOc1c2ccc(C(=O)NCc3ccc(OC(F)(F)F)cc3)cc2nn1CC,0,-6,-2
CC1CCCN(C(=O)COc2ccc(NC(=O)c3cccs3)cc2)C1 (configuration not stated),44*,1,-1
Cn1c(N)c(N2CCCCC2)c(=O)n(CC(=O)Nc2cccc(C#N)c2)c1=O,43*,-3,-2
C[C@@H]1CN([C@H](C)CO)C(=O)c2cc(NC(=O)Cn3cnnn3)ccc2O[C@H]1CN(C)Cc1ccc(C(=O)O)cc1,0,3,.
O=C(O)c1cc(Nc2cc(Cl)c3nonc3c2[N+](=O)[O-])ccc1O,1.8*,1,15
CC[C@@]1(C(=O)OC)N[C@H](CN(C)C(=O)c2ccc(C)cc2)[C@@H]2C(=O)N(C)C(=O)[C@@H]21,44*,-4,11
Cc1cc(Br)cn2c(Cc3ccsc3)c(-c3ccc(F)cc3)nc12,0,8.1*,.
CCCS(=O)(=O)N1CCN(Cc2c[nH]c3ccccc23)CC1,43*,-1,31
N[C@@H]1CC[C@H](CCn2cc(-c3ccccn3)nn2)O[C@H]1CO,0,-2,.
O=C(/C=C\Nc1ccc2c(c1)OCO2)c1ccc2c(c1)OCO2,1,-1,1
COC(=O)c1cc(NC(C)=O)ccc1N1CCOCC1,43*,-1,-4
SMILES,FGF22 binding,CFTR F508del cor,Vif imaging
Cc1ccc(S(=O)(=O)N2[C@@H](c3ccc(F)cc3)C(C(=O)O)=CC[C@H]2c2ccc(Cl)cc2)cc1,1.6*,3,.
C[C@H]1CCCCO[C@H](CN(C)Cc2ccc(C(=O)O)cc2)[C@@H](C)CN([C@@H](C)CO)C(=O)c2cc(NS(C)(=O)=O)ccc2O1,0,-1,.
C[C@H]1CN([C@@H](C)CO)C(=O)Cc2cc(NC(=O)CCCCCC(=O)Nc3ccccc3N)ccc2O[C@H]1CN(C)Cc1ccc(-c2ccccc2)cc1,0,0,.
C[C@@H]1CCCCO[C@H](CN(C)C(=O)Cc2ccccc2)[C@@H](C)CN([C@@H](C)CO)C(=O)c2cc(NS(=O)(=O)c3cn(C)cn3)ccc2O1,0,1,.
COCCNC(=O)C(=O)N/N=C(\C)CC(=O)Nc1ccc2c(c1)OCO2,0,0,-6
N=c1sccn1CC(=O)Nc1cccc(S(N)(=O)=O)c1,0,2,.
O=C(c1cccnc1)N1CC[C@@H]2[C@H](CO)Nc3ccc(C4=CCCCC4)cc3[C@@H]21,.,8.1*,.
C[C@@H]1CN([C@@H](C)CO)C(=O)Cc2cc(NC(=O)C3CCCCC3)ccc2O[C@@H]1CN(C)Cc1ccc(Cl)c(Cl)c1,-1,5,.
C[C@@H]1CN([C@@H](C)CO)C(=O)c2cc(C3=CCCCC3)cnc2O[C@@H]1CN(C)C(=O)CN1CCOCC1,0,-2,.
